Experimental data published in ChEMBL document CHEMBL4513135, “CO-ADD screening of IQOG CSIS (Spain) compounds”.
Entries with a potency or affinity are not part of this list.

Columns and labels:
Staphylococcus aureus = conditions: Concentration 32 ug.mL-1; ASSAY_TEST Inhibition of Bacterial Growth; detection method Absorption (OD600); MEDIA CAMHB; plate type 384well; NBS; CORNING #3640; time 18 hr
Escherichia coli = conditions: Concentration 32 ug.mL-1; ASSAY_TEST Inhibition of Bacterial Growth; detection method Absorption (OD600); MEDIA CAMHB; plate type 384well; NBS; CORNING #3640; time 18 hr

Row | Compound | Inhibition (Staphylococcus aureus) [%] | Inhibition (Escherichia coli) [%]
1 | COc1nc(N)c(C#N)c(-c2ccccc2)c1C#N | 26.81 | -3.07
2 | Cc1ccc(C2CC2(N)C(=O)O)cc1.Cl (stereo not given) | 8.71 | 6.19
3 | N#Cc1c(N)nc(Cl)c(C#N)c1-c1ccccc1 | 17.3 | 12.56
4 | CCCC(C)NNC(=O)c1cc2ccccc2[nH]1 (stereo not given) | 2.06 | 3.83
5 | CC1CN(C)c2c(C#N)c(-c3ccccc3)c(C#N)c(=N)n21 (stereo not given) | 26.27 | -6.63
6 | CCOC(=O)c1c(C)[nH]c(=O)c(C#N)c1-c1ccccc1 | 37.77 | -18.87
7 | COc1cc(Br)c(C=O)cc1OC | 28.77 | 5
8 | CC(=O)CCc1c[nH]c2ccccc12 | 10.48 | 10.88
9 | Cc1ccc(/C=C(\C#N)C(=O)c2ccccc2)cc1 | 25.42 | 15.2
10 | N#Cc1cc(C#N)c(Cl)nc1N | 11.29 | 7.53
11 | Cc1nn(-c2ccccc2)c2nc(C)n3nc(-c4ccccc4)nc3c12 | 16.28 | 8.31
12 | C#CCN(C)c1nc(NCC2CCN(Cc3ccccc3)CC2)c(C#N)c(-c2ccccc2)c1C#N | 6.97 | -2.4
13 | Cc1ccc(C2C(C#N)=C(N)Oc3c2ccc2ccccc32)cc1 (stereo not given) | -4.2 | -2.25
14 | C#CCN1CCc2nc3nc(N4CCCC4)c(C#N)cc3c(N)c2C1 | 24.32 | -2.2
15 | Cc1ccc(/C=N/NC(=O)c2c[nH]c3ccccc23)cc1 | 6.96 | 7.51
